Source: PubChem
BCR signal inh: chronic active BCR signaling inhibition. ABC-DLBCL IkBa-CBG/CBR reporter, luminescence ratio, 4 h. Potency, µM (series often up to 46.1 µM), actives largely listed as inhibitors. hit rate 0.05% among 340,000; active = well fitted inhibition curve with a large enough effect in the signal ratio, with a control signal flat, not every such curve was filed as active; inconclusive = small, poorly fitted or top-dose-only effect, or effect the other way, or a change in a side signal; the % refers to the signal ratio
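Concentration-response series (up to 46 uM) were applied to TMD8 dual-reporter cells for 4 h at 37C with doxycycline. Green/red ratio, after filter-overlap correction, defined %Activity; red signal alone was normalised to basal cells and zero luminescence.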
KCNH2 3.1 block: KCNH2 3.1 (human) potassium channel inhibition. U2OS KCNH2 3.1, thallium flux FluxOr; hits give low values. activity change, % (tested at about 1.8 µM). hit rate 0.95% among 340,000;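 active = maximum activity change below -70%; inconclusive = maximum activity change from -70% to -50%; inactive = maximum activity change above -50%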;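 note: thallium influx rate constant from kinetic fluorescence after stimulation buffer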
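Thallium flux read-out: FluxOr dye with Red40 quencher in HBSS/HEPES, 45 min at RT. Rate constants from kinetic reads were normalized to positive and negative DMSO controls. Cells: U2OS virally expressing the 3.1 isoform.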
ALOX12 inh: inhibitors of human 12S-lipoxygenase ALOX12. Potency, µM (doses to about 108 µM), usual class: inhibitors. hit rate 1.1% among 580,000. P18054. purified 12hLO, xylenol orange hydroperoxide absorbance; active = well fitted inhibition curve with a large enough effect; inconclusive = small, poorly fitted or top-dose-only effect, or another doubt; inactive = no such curve, though single readings can be large or run the other way
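Hydroperoxide product was detected by ferrous iron/xylenol orange as the 573 to 405 nm absorbance ratio. Arachidonic acid at 40 uM (final) was turned over for 30 min at room temperature by 150 nM human 12hLO, pH 7.0 Hepes buffer, after 15 min compound preincubation.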
KCNH2 WT inh: blocks the wildtype human KCNH2 potassium channel; Q12809; U2OS, BacMam KCNH2, thallium flux FluxOr; hits give low values; activity change, % at 1.84 µM; hit rate 0.37% among 340,000;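 active = maximum activity change below -70%; inconclusive = maximum activity change between -70% and -50%; inactive = maximum activity change above -50%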
Target sequence (Q12809 whole entry, looked up): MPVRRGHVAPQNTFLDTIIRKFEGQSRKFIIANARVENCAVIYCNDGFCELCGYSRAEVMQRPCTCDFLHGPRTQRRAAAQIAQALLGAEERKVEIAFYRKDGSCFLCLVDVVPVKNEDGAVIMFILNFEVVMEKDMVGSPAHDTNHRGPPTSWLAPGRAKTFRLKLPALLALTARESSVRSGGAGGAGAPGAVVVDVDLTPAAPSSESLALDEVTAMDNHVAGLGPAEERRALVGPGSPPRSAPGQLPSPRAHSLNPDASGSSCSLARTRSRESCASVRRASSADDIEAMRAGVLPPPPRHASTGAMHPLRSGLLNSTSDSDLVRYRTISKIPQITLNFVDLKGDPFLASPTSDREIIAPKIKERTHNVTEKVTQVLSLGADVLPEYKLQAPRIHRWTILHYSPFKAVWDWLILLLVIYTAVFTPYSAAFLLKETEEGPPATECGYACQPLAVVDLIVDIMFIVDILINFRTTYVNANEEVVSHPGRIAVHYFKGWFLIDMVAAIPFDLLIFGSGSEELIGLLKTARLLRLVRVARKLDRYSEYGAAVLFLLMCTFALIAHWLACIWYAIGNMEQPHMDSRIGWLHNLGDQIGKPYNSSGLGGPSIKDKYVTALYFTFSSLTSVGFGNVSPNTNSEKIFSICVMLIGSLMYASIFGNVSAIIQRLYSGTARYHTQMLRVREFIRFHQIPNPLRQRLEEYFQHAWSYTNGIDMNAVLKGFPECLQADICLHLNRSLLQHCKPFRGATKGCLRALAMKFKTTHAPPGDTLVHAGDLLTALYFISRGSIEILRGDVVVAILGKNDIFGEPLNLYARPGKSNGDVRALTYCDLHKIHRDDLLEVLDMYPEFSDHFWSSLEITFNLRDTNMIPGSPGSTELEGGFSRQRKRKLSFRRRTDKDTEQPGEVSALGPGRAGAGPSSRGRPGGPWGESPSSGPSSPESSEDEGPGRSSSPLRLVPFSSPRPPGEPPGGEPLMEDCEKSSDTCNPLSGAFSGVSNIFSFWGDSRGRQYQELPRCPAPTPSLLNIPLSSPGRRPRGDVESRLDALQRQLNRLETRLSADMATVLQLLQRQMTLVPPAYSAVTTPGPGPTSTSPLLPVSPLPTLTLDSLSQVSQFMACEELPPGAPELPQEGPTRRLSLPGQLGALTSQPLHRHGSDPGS
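U2OS cells were transduced with wild-type KCNH2 virus (2.03 x 10^8 / mL) for 4 h at room temperature, then cultured overnight at 37 C. Thallium flux was read with FluxOr dye. Rate constants were normalized to DMSO controls.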
ClpP mod: qHTS Assay for Activators of ClpP. ATP-dependent Clp protease proteolytic subunit (Bacillus subtilis (strain 168)), P80244. purified B. subtilis ClpP, FRET peptide cleavage, 20 min. Potency, µM (titrated, usually from 57.5 µM). hit rate 1.9% among 340,000; active = well fitted falling curve with a large enough effect; inconclusive = small, poorly fitted or top-dose-only effect; inactive = no such curve, though single readings can be large or run the other way; note: the source files actives as falling curves though it sought activators and does not explain the sign; nearly all actives have a fitted effect of over 65% in size
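FRET quenching reversal measured ClpP activation: 10 microg/mL B. subtilis ClpP at pH 8 with the FRET-FV decapeptide, read at 430 nm after 320 nm excitation. The 20-min minus 0-min signal was scaled between DMSO/no-enzyme wells and ADEP (5.8 microM final).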
LDHA block: blocks human lactate dehydrogenase A; AID 1347041; purified LDHA, NADH/diaphorase-resazurin fluorescence; hits give low values; hit rate 0.15% among 480,000; P00338; activity change, % (values are at about 110 or 230 µM); in the data active = activity change below about -30%; inconclusive = mostly about -25% to -30%
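LDH5 2 nM; NADH 0.06 mM, pyruvate 0.2 mM; 200 mM Tris pH 7.4, EDTA, Tween-20; 5 min RT. Detection: diaphorase 0.133 mg/mL + resazurin 37 µM, fluorescence ex540/em590 at 0 and 20 min; normalized to enzyme-free and DMSO wells.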
Numbers stand for hits; 0 = inactive; ? = inconclusive; - = no result given. A selection: hits, their analogues and other compounds. The true share with any hit is near 3%.

SMILES	BCR signal inh	KCNH2 3.1 block	ALOX12 inh	KCNH2 WT inh	ClpP mod	LDHA block
COc1ccc(/C=C2\SC(=S)N(CCC(=O)NCCCn3ccnc3)C2=O)cc1	?	0	0	0	0	0
COc1cc(/C=C2/NC(=O)N(Cc3ccccc3F)C2=O)ccc1O	?	-104.2	0	0	-	0
Nc1ccccc1-c1ccc(Cl)cc1	-	0	0	0	0	0
O=C(Nc1ccnn1C1CCN(Cc2ccccc2)CC1)c1ccccc1Cl	0	-89.6	0	0	0	0
CCOC(=O)c1[nH]c2ccc(OCC)cc2c1NC(=O)CN1CCN(c2ccccn2)CC1	0	0	0	0	18µM	0
CCc1cc(C(c2ccccc2Cl)N2CCN(C)CC2)c(NC(=O)c2ccco2)s1 (stereo not given)	-	-	?	-	-	0
C=CCn1c(SCC(=O)NC(=O)NCCC)nnc1C1CCCCC1	?	0	0	0	3.2µM	0
CC(C)CCC(CCNCc1ccccn1)c1ccc(Cl)cc1 (stereo not given)	?	-91	?	0	-	0
COc1ccc(C(=O)NC(=S)NNC(=O)c2ccc(NC(=O)C(C)C)cc2)cc1	?	0	45µM	0	0	0
O=S(=O)(Oc1ccc2ccccc2c1)c1cccc2nsnc12	-	-	0	-	-	0
C=CCn1cc(CN2CCC(C(=O)Nc3cccc(-c4cccc(F)c4)c3)CC2)c(C)n1	0	0	0	0	0	0
Cc1cc(C)cc(NC(=O)c2ccc(NC(=O)C3C4CC5OC(=O)C3C5C4)cc2)c1 (stereo not given)	0	0	0	0	32µM	0
CCOc1c(/C=C/c2ccc3cccc(O)c3n2)cccc1OC	-	-	0	-	-	0
CCOc1ccc(CN=C2NS(=O)(=O)C(c3ccc(C)c(C)c3)=C2C)cc1	-	-	?	-	-	0
CCCCCCCNC(=O)C1(CC2CC(c3ccc(Cl)cc3)=NO2)CCN(C(=O)CCCCCBr)CC1 (stereo not given)	?	-82.6	0	-88.8	0	0
CCOc1ccc(NC(=O)c2ccc(F)c(S(=O)(=O)N3CCCC3)c2)cc1	-	0	0	0	0	0
N#Cc1cc(-c2ccccc2)c[nH]c1=O	0	0	0	0	7.9µM	0
Cc1cccc(NC(=O)Cn2c(/C=C/c3ccccc3)nc3ccccc32)c1	0	0	0	0	32µM	0
Cc1cccc(-c2ccc(NC(=O)C3CCN(CC4CC4)CC3)cc2)c1	0	0	0	0	-	0
Cc1ccc(OCC(=O)N2CCOCC2)cc1C	0	0	0	0	0	0
CCCn1nc(C(=O)N(CCOC)Cc2nc3ccccc3c(=O)[nH]2)c2ccccc2c1=O	-	-	0	-	-	0
N#Cc1c(-c2cccs2)cc(C2CC2)nc1SCC(N)=O	0	-	0	0	16µM	0
COCc1ccc(CN2CCC(C(=O)Nc3cccc(-c4cccc(Cl)c4)c3)CC2)o1	?	-81	0	-82	0	0
CCOC(=O)c1c(-c2ccccc2)csc1NC(=O)c1nn(CC)cc1Br	0	0	0	0	31.6µM	0
O=C(/C=C/c1ccc(-c2ccccc2Cl)o1)c1ccccc1Br	-	-	4.5µM	-	-	0
SMILES	BCR signal inh	KCNH2 3.1 block	ALOX12 inh	KCNH2 WT inh	ClpP mod	LDHA block
CCOC(=O)c1nn(-c2ccccc2C)c2nc(-c3ccc(C)cc3)c(C#N)c(=O)n12	-	0	0	0	35.5µM	0
CCc1ccc2oc(C(=O)Nc3ccccc3C)cc(=O)c2c1	-	-	0	-	-	0
Cc1ccccc1C(=O)Nc1ccnn1C1CCN(Cc2cccnc2)CC1	0	0	0	0	0	0
COc1ccc(N2CCN(Cc3cc(=O)c(OCC(=O)Nc4ccccc4)co3)CC2)cc1	0	0	0	0	0	0
O=C(O)c1ccc2ncsc2c1	?	0	45µM	0	-	0
CCc1c(C(=O)Nc2ccccc2C#N)csc1C	-	-	0	-	-	0
CSc1ccc(/C=C/C(=O)c2ccc(NC(=O)c3ccccc3)cc2)cc1	-	-	0	-	-	0
CC(Sc1nnnn1Cc1ccccc1)C(=O)c1cccc(Cl)c1 (stereo not given)	-	-	?	-	-	0
CN1CCN(c2ccc(Cl)cc2NC(=O)/C=C/c2cccc(F)c2)CC1	?	-70.3	0	?	-	0
CC(Oc1ccc(F)cc1)C(=O)Nc1cccc(-c2nn[nH]n2)c1 (stereo not given)	0	0	?	-85.7	0	0
COc1nc(=O)n(C2OC(CO)C(O)C2O)cc1C (stereo not given)	-	0	0	0	35µM	0
COc1cc2c(cc1NC(=O)COc1ccc(Br)cc1)oc1ccccc12	-	-	0	-	?	0
O=C1N/C(=N\S(=O)(=O)c2ccccc2)S/C1=C\c1cc([N+](=O)[O-])ccc1O	0	0	0	0	0	-36
Oc1ccc(N=Nc2ccc3c(c2)OCCO3)c(O)c1	?	0	0	-73	0	0
CC(=O)Nc1ccc(SCC(=O)NC(=O)c2ccc(S(=O)(=O)N(C)C)cc2)cc1	0	0	?	-94	0	0
COc1ccc(C(C)=O)cc1CS(=O)(=O)Cc1cccc(F)c1	-	-	0	-	-	0
CC(C)CCN(CC(=O)Nc1cccc2ncccc12)C1CC1	-	-	0	-	-	0
CC1CCN(S(=O)(=O)c2ccc3[nH]cc(C(=O)NCCN4CCOCC4)c(=O)c3c2)CC1	0	0	0	0	25µM	0
O=C(/C=C/c1ccco1)NCC1OCCc2ccccc21 (stereo not given)	0	0	44.7µM	0	-	0
CCC1NC(=S)NC(C)=C1C(=O)c1ccccc1 (stereo not given)	0	-115.5	0	0	0	0
CCN1C(=O)[C@H]2[C@@H](c3ccc(C)cc3)N3C(=O)N(c4cccc(Br)c4)C(=O)[C@@]3(C)[C@H]2C1=O	-	-80	0	0	0	0
O=C(NC1CC1)c1cc(-c2ccccc2)nc2ccccc12	-	-	0	-	-	0
CC1(C)CC(=O)c2cc(C(=O)NCc3ccco3)c(=O)n(-c3ccccc3)c2C1	0	0	0	0	28µM	0
COc1ccc(C(CNC(=O)c2n[nH]c(=O)c3ccccc23)N(C)C)cc1 (stereo not given)	-	-	0	-	-	0
COCC(=O)N(Cc1cc2cc(OC)ccc2[nH]c1=O)c1ccccc1OC	0	0	0	0	28µM	0
